The text below walks through data of PubChem BioAssay (EPA / NIEHS).

Structures are written as SMILES. Records with an inconclusive call do not appear. Calls of active or inactive are those of the source. The calls were made as follows, unless noted: active = hit-call score of the fitted dose curve at least 0.9, where 1 is the maximum; inactive = score below 0.9.

Assay [1] addresses Paired box protein Pax-6 (Homo sapiens) (UniProt P26367). Put plainly: ATG_Pax6_CIS: Attagene CIS-FACTORIAL HepG2 Assay for human Paired Box 6 (PAX6) (AID 2282956). To be noted: HepG2 CIS-FACTORIAL PAX6 reporter transcription, RNA readout; actives raise or lower the signal. The gist of the method:
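HepG2 cells transiently transfected with cis-promoter-driven multiplexed reporter units sensing endogenous transcription factor activity; 24 h chemical exposure. Reporter mRNA quantified by RT-PCR, 6-FAM labelling, HpaI digestion and capillary electrophoresis; bidirectional fit versus DMSO baseline.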

A short description of assay [2]: ATG_PXRE_CIS: Attagene CIS-FACTORIAL HepG2 Assay for human Pregnane X Receptor Element (PXRE) (AID 2282957). The conditions noted are these: HepG2 Attagene CIS-FACTORIAL PXRE reporter, mRNA; actives raise or lower the signal. The gist of the method: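 Transfect HepG2 with MRTUs (cis promoter elements); dose chemical, incubate 24 h; isolate RNA, RT with oligo(dT), PCR, 6-FAM label, HpaI cut, CE. Gain/loss fit vs DMSO.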

Assay [3] can be described thus: ATG_PPRE_CIS: Attagene CIS-FACTORIAL HepG2 Assay for human Peroxisome Proliferator-activated Response Element (PPRE) (AID 2282958). To be noted: HepG2 PPRE cis-element reporter, Attagene transcription factor profiling; actives raise or lower the signal. In short, it runs like this: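 HepG2 cells are transiently transfected with multiplexed cis-promoter reporter units to report endogenous PPAR activity. After 24 h dosing, reporter mRNA is read by RT-PCR and capillary electrophoresis. Fitting is bidirectional against DMSO.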

Assay [4] is described as follows: ATG_RORE_CIS: Attagene CIS-FACTORIAL HepG2 Assay for human RAR-related Orphan Receptor Element (RORE) (AID 2282959). To be noted: HepG2 Attagene cis-factorial RORE reporter, mRNA; actives raise or lower the signal. In short, it runs like this: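 HepG2 cells carrying transiently transfected cis-regulated reporter units; RORE-driven reporter mRNA quantified 24 h post-dosing by RT-PCR, 6-FAM primer extension, HpaI digestion and capillary electrophoresis. Bidirectional fit versus DMSO.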

The nature of assay [5]: ATG_Sox_CIS: Attagene CIS-FACTORIAL HepG2 Assay for human SRY-box transcription factor (SOX) (AID 2282960). To be noted: HepG2 Attagene cis-factorial SOX reporter, mRNA; actives raise or lower the signal. The gist of the method: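 HepG2 cells transiently transfected with multiple cis-regulated reporter units, then dosed for 24 h. Reporter mRNA quantified by RT-PCR, fluorescent labelling, HpaI digestion and capillary electrophoresis; bidirectional fit versus DMSO.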

The target in assay [6] is Transcription factor Sp1 (Homo sapiens) (UniProt P08047). Put plainly: ATG_Sp1_CIS: Attagene CIS-FACTORIAL HepG2 Assay for human Specificity Protein 1 (Sp1) (AID 2282961). To be noted: HepG2 Sp1 cis-reporter transcription, actives raise or lower the signal. The gist of the method: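 HepG2 cells transiently transfected with multiplexed cis-regulated reporter constructs, chemical exposure 24 h. Reporter mRNA quantified by RT-PCR with capillary electrophoresis; bidirectional fit relative to DMSO.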
Transcription factor Sp1 (Homo sapiens), sequence (P08047 whole entry, looked up): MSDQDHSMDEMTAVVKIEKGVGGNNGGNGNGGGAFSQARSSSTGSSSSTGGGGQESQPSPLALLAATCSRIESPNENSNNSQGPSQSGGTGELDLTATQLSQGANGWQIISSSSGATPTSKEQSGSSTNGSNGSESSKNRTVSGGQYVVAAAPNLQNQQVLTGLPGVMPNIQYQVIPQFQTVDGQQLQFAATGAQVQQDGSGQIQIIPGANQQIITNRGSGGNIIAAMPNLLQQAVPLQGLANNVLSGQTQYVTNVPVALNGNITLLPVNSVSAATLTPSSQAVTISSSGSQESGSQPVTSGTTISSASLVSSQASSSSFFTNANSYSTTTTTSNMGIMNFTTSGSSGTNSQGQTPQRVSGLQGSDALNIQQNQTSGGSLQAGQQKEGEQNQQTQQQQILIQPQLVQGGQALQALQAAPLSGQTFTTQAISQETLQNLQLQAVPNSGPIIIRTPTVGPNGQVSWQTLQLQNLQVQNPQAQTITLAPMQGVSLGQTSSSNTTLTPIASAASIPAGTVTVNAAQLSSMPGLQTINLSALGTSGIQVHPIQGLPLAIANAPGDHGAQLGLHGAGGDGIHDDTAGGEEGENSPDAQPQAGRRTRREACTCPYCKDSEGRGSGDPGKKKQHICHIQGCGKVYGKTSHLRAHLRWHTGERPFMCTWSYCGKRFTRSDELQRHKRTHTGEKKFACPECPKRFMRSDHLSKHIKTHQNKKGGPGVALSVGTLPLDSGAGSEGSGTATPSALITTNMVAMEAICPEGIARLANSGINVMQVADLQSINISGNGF

Assay [7] can be described thus: ATG_SREBP_CIS: Attagene CIS-FACTORIAL HepG2 Assay for human Sterol Regulatory Element Binding (SREBP) (AID 2282962). To be noted: HepG2 Attagene cis-factorial SREBP reporter, mRNA; actives raise or lower the signal. The gist of the method:
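HepG2 cells transiently transfected with multiplexed cis-promoter reporter units sensing endogenous transcription factors; reporter mRNA measured 24 h after dosing by RT-PCR, 6-FAM labeling, HpaI digestion and capillary electrophoresis. Bidirectional fit versus DMSO.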

In assay [8] the target is Signal transducer and activator of transcription 3 (Homo sapiens) (UniProt P40763). Put plainly: ATG_STAT3_CIS: Attagene CIS-FACTORIAL HepG2 Assay for human Signal Transducer and Activator of Transcription 3 (STAT3) (AID 2282963). To be noted: HepG2, Attagene cis-factorial STAT3 reporter transcription; actives raise or lower the signal. The gist of the method: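 Endogenous STAT3-responsive cis-element activity was read in transiently transfected HepG2 cells after 24 h treatment. Reporter transcripts were quantified via RT-PCR and capillary electrophoresis, with DMSO as negative control and bidirectional curve fitting.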
Signal transducer and activator of transcription 3 (Homo sapiens), sequence (P40763 whole entry, looked up): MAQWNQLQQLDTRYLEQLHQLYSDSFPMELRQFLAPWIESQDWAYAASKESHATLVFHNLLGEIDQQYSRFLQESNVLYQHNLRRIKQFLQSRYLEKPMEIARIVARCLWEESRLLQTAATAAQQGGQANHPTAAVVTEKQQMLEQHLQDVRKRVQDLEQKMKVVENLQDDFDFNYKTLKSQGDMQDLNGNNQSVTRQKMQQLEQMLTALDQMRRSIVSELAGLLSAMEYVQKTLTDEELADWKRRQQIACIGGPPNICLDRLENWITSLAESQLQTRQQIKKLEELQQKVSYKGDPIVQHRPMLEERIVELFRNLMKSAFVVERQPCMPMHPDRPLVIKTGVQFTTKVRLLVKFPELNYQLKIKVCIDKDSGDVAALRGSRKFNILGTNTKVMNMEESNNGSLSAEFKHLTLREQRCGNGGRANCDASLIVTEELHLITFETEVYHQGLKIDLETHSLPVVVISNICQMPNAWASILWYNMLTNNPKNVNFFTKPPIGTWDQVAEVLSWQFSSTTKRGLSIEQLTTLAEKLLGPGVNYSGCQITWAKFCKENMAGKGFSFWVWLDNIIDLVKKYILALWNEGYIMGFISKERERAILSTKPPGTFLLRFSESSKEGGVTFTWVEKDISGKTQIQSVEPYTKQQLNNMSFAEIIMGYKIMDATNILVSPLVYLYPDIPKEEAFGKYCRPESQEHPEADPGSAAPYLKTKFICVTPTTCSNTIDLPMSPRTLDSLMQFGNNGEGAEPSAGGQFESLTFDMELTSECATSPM

A short description of assay [9]: ATG_TA_CIS: Attagene CIS-FACTORIAL HepG2 Assay for human TA Basal Promoter (AID 2282964). To be noted: HepG2 Attagene CIS-factorial TA basal promoter reporter; actives raise or lower the signal. The gist of the method: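 Fluorescence from labelled RT-PCR reporter fragments, separated by capillary electrophoresis, gives the signal. Cells: HepG2 transiently carrying multiple reporter units, 24 h chemical dosing. Gain or loss relative to DMSO.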

Assay [10] in a line: ATG_TCF_b_cat_CIS: Attagene CIS-FACTORIAL HepG2 Assay for human T-Cell-Factor with beta-catenin (TCF/b-cat) (AID 2282965). To be noted: HepG2 TCF/beta-catenin cis-reporter transcription, actives raise or lower the signal. The gist of the method: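 Endogenous TCF/LEF activity read as reporter transcript level via RT-PCR and capillary electrophoresis fluorescence in transfected HepG2, 24 h exposure; gain or loss of signal fitted against DMSO controls.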

A short description of assay [11]: ATG_TAL_CIS: Attagene CIS-FACTORIAL HepG2 Assay for human TAL Basal Promoter (AID 2282966).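 Also: background control endpoint measuring basal TAL promoter reporter mRNA not a specific factor.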 To be noted: HepG2 Attagene cis-factorial TAL promoter reporter; actives raise or lower the signal. In short, it runs like this: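 Fluorescence of labelled reporter cDNA fragments, resolved by capillary electrophoresis, gave the readout. Human HepG2 liver cells carried transiently transfected cis-element reporter units and were treated for 24 hours; activity was fitted bidirectionally against DMSO.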

Assay [12] can be described thus: ATG_TGFb_CIS: Attagene CIS-FACTORIAL HepG2 Assay for human Transforming Growth Factor (TGF) (AID 2282967). The conditions noted are these: HepG2 Attagene CIS TGFb reporter, mRNA transcription; actives raise or lower the signal. The gist of the method: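 Bidirectional fitting relative to DMSO gave the endpoint. Underlying data: reporter mRNA from HepG2 cells carrying transiently transfected cis-regulated reporter constructs, harvested 24 h after dosing and analyzed by RT-PCR and capillary electrophoresis.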

Assay [13] can be described thus: ATG_VDRE_CIS: Attagene CIS-FACTORIAL HepG2 Assay for human Vitamin D Receptor Element (VDRE) (AID 2282968). The conditions noted are these: HepG2 VDRE cis-reporter transcription, actives raise or lower the signal. The gist of the method:
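Reporter mRNA induction, quantified by capillary electrophoresis of fluorescently labelled RT-PCR products, was read 24 h after dosing HepG2 cells carrying transiently transfected cis-regulated reporter units; gain or loss relative to DMSO.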

Assay [14] concerns the target Estrogen receptor (Homo sapiens) (UniProt P03372). Put plainly: ATG_ERa_TRANS: Attagene TRANS-FACTORIAL HepG2 Assay for human Estrogen Receptor alpha (ERa) (AID 2282970; active = hit-call score of the fitted dose curve at least 0.9, where 1 is the maximum). To be noted: HepG2 Attagene TRANS ERa GAL4 reporter, mRNA. In short, it runs like this:
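Human liver HepG2, transient transfection of multiple GAL4-UAS reporter units; TRANS format (exogenous NR-Gal4 chimera). 24 h dosing. Readout: reporter mRNA, RT-PCR, 6-FAM primer extension, HpaI digest, capillary electrophoresis. Positive direction vs DMSO.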

In assay [15] the target is X-box-binding protein 1 (Homo sapiens) (UniProt P17861). In words: ATG_Xbp1_CIS: Attagene CIS-FACTORIAL HepG2 Assay for human X-box Binding Protein 1 (XBP1) (AID 2282972). The conditions noted are these: HepG2 XBP1 cis-element reporter, Attagene multiplex; actives raise or lower the signal. In short, it runs like this: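 HepG2 cells transiently transfected with multiple cis-element reporter units report endogenous TF activity; 24 h exposure, then reporter mRNA measured by RT-PCR, 6-FAM labelling, HpaI digestion and capillary electrophoresis. Bidirectional fitting versus DMSO.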
X-box-binding protein 1 (Homo sapiens), sequence (P17861 whole entry, looked up): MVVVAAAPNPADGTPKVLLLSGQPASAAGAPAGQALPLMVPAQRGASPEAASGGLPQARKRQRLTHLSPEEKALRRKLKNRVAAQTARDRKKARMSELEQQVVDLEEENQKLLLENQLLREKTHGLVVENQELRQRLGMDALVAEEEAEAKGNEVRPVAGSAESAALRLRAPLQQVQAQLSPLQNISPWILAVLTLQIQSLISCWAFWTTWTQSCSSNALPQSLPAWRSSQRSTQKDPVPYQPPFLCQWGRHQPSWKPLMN

The nature of assay [16]: ATG_M_19_TRANS: Attagene TRANS-FACTORIAL HepG2 Assay for M19 Transcription Factor (Internal Marker) (AID 2282974; active = hit-call score of the fitted dose curve at least 0.9, where 1 is the maximum). The conditions noted are these: HepG2 Attagene TRANS-FACTORIAL M19 internal marker reporter. The gist of the method:
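HepG2 transiently transfected with GAL4-UAS multiplex reporter constructs, exposed 24 h; reporter RNA quantified by RT-PCR, 6-FAM labeling, HpaI digestion and capillary electrophoresis; internal background marker fitted upward versus DMSO.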

Assay [17] has as its target Nuclear receptor subfamily 1 group I member 3 (Homo sapiens) (UniProt Q14994). In words: ATG_CAR_TRANS: Attagene TRANS-FACTORIAL HepG2 Assay for human Constitutive Androstane Receptor (CAR) (AID 2282969; active = hit-call score of the fitted dose curve at least 0.9, where 1 is the maximum;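 also: activators raise reporter mRNA above DMSO so AC50 marks induction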). To be noted: HepG2 Attagene TRANS-FACTORIAL CAR reporter. The gist of the method: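 Readout is reporter mRNA induction, quantified by fluorescent primer extension and capillary electrophoresis after RT-PCR. Cells were HepG2 transiently carrying chimeric NR-Gal4 constructs with GAL4-UAS reporters, treated for 24 h; activity scored upward from DMSO.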

In assay [18] the target is Steroid hormone receptor ERR1 (Homo sapiens) (UniProt P11474). Put plainly: ATG_ERRa_TRANS: Attagene TRANS-FACTORIAL HepG2 Assay for human Estrogen-Related Receptor alpha (ERRa) (AID 2282971; active = hit-call score of the fitted dose curve at least 0.9, where 1 is the maximum). The conditions noted are these: HepG2 Attagene TRANS reporter, ERRa transactivation. In short, it runs like this: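 Reporter transcript induction was quantified by RT-PCR and capillary electrophoresis of FAM-labelled, HpaI-cut products after 24 h treatment of HepG2 cells carrying transiently transfected GAL4-UAS reporter units and an exogenous ERRa-Gal4 fusion; activity scored as increase over DMSO.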
Steroid hormone receptor ERR1 (Homo sapiens), sequence (P11474 whole entry, looked up, the tested form may be a part): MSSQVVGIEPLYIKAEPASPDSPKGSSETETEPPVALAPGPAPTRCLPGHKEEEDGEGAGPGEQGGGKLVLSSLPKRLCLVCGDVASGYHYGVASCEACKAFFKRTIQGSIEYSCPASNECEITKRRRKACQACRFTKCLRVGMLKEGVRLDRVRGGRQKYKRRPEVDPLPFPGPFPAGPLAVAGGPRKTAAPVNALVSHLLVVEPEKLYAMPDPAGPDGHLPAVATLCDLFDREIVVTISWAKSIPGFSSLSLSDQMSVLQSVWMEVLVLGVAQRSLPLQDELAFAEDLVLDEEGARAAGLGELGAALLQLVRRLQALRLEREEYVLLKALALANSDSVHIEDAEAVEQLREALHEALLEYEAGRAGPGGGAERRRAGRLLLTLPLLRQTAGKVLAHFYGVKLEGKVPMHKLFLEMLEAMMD

Nuclear receptor subfamily 1 group I member 3 (Homo sapiens), sequence (Q14994 whole entry, looked up, the tested form may be a part): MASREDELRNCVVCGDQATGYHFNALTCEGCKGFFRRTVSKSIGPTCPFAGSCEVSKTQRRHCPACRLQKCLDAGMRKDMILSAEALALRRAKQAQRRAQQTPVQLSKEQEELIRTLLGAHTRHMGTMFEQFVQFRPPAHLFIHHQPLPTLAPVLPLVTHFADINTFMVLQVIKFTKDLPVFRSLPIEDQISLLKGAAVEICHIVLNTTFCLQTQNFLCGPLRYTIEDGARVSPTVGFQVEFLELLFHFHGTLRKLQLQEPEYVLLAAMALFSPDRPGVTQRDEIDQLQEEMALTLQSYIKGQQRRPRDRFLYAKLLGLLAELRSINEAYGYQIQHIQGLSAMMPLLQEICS
Estrogen receptor (Homo sapiens), sequence (P03372 whole entry, looked up, the tested form may be a part): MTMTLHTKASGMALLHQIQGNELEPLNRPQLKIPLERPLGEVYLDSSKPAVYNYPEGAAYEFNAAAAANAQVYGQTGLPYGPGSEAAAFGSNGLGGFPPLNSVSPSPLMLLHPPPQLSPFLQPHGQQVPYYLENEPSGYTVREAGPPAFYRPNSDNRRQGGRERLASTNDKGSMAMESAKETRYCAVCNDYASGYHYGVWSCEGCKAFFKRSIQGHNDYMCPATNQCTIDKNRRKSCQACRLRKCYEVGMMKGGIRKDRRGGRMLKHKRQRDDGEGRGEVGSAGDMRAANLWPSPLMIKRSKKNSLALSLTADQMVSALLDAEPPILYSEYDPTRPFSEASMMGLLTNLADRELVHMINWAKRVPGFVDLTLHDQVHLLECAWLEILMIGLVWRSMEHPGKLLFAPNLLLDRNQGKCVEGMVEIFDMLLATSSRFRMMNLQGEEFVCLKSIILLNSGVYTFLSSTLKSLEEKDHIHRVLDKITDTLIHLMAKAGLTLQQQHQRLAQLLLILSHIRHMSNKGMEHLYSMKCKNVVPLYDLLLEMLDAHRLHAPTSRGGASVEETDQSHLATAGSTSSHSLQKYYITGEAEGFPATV
Paired box protein Pax-6 (Homo sapiens), sequence (P26367 whole entry, looked up): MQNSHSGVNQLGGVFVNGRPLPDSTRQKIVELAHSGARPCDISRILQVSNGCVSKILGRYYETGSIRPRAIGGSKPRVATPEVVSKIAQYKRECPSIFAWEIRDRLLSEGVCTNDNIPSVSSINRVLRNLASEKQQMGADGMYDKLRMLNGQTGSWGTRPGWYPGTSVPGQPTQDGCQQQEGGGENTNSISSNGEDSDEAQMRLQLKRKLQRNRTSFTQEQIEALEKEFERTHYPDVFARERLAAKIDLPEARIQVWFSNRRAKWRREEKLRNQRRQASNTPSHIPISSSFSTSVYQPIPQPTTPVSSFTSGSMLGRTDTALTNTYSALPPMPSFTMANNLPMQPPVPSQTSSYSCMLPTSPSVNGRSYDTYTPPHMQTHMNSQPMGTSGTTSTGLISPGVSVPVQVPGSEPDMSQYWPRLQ

Turning to `OCC1CO1` (centres undefined), the result in assay [1], in assay [2], in assay [3], in assay [4], in [5] and in assay [6] was inactive. In addition, the compound was called inactive in [7], in assay [8], in [9], in [10], in [11] and in assay [12]. Besides, the result in assay [13], in assay [14], in [15] and in [16] was inactive.

Consider `O=C(CBr)OCc1ccccc1`, for which the compound was called inactive in [1], in assay [2], in [3], in [4], in assay [5] and in [6]. The compound was classed as inactive in [7], in assay [8], in assay [9], in assay [10], in assay [11] and in assay [12]. For the same compound, the compound was called inactive in assay [13], in [17], in assay [14], in assay [15] and in assay [16].

For the compound `CCOP(=S)(NC(C)C)Oc1ccccc1C(=O)OC(C)C` (centres undefined), the call in assay [1], in assay [3], in assay [6], in assay [7], in assay [8] and in assay [9] was inactive. In addition, the compound was called inactive in assay [10], in [11], in assay [12], in assay [17], in assay [18] and in [15]. Besides, the AC50 is 699 nM (active) in assay [2], 46600 nM (active) in assay [4], 1500 nM (active) in assay [13] and 3510 nM (active) in [14].

As to `FC(F)(F)c1ccc(Cl)cc1`, the call in [1], in assay [2], in assay [3], in [4], in assay [5] and in [6] was inactive. Further, the result in [7], in assay [8], in assay [9], in [10], in assay [11] and in assay [12] was inactive. The result in assay [13], in assay [17] and in assay [15] was inactive.

Broadly, the AC50 is the concentration giving half of the maximal activity seen.
